Source: PubChem BioAssay (Tox21)
Records with an inconclusive call do not appear. Unmarked numbers belong to inactive results. The source made the active and inactive calls. Calls come from the whole dose curve.

Experiment: qHTS assay for small molecules that induce genotoxicity in human embryonic kidney cells expressing luciferase-tagged ATAD5 - cell viability (AID 651634); note: nearly all actives have a fitted effect of over 25% in size
Settings: HEK293T ATAD5-luc cells viability, CellTiter-Fluor, 15.5 h; series mostly up to 83.3 µM; activity, negative = cytotoxicity: at the top concentration
Source text: National Center for Advancing Translational Sciences [NCATS]
NIH Chemical Genomics Center [NCGC]
U.S. Environmental Protection Agency [EPA]
National Institutes of Environmental Health Sciences [NIEHS]
National Toxicology Program [NTP]
U.S. Food and Drug Administration [FDA]
Enhanced Level of Genome Instability Gene 1 (ELG1; human ATAD5) protein levels increase in response to various types of DNA damage. Using a luciferase reporter-gene tagged with ElG1, a cell-based assay [developed by Kyungjae Myung, NHGRI, NIH] was used to measure the induction of ATAD5 in human embryonic kidney cells (HEK293T). So, increase in luciferase activity can be used to identify the compounds that cause genetic stress. In addition to genotoxicity, these cells were also used to test for cytotoxicity by measuring the protease activity within live cells.
Tox21 Assay Protocol Summary:
For cytotoxicity screening, 2,000 cells in 5 uL/well were dispensed into white, solid-bottom 1536-well plates using a Multidrop Combi (Thermo Scientific) dispenser. Following transfer of 23 nL compound or DMSO vehicle by a pin tool, the plates were incubated 15.5 hr at 37C and 5% CO2. 1 ul CellTiter-Fluor reagent (Promega, Madison, WI) was then added to each plate and following 30 min incubation at 37C, fluorescence intensity was quantified on a ViewLux CCD-based plate reader.
% is set by controls: 0 for no effect and ±100 for the full control effect; potency is the fitted concentration of half-maximal effect.

Row | SMILES | activity, negative = cytotoxicity | Potency
1 | CCCCCCCC/C=C\CCCCCCCC(=O)OCC | -13.5% | 
2 | O=C(O)C(S)C(S)C(=O)O (stereo not given) | -27.3% | 
3 | CCCCCCCC#N | -15.6% | 
4 | O=[N+]([O-])c1ccc(NCCO)c(OCCO)c1 |  | 61.2 µM (active)
5 | CN(C)CCCN1c2ccccc2Sc2ccccc21 | -6.55% [at 39.1 µM] | 
6 | CCC(=O)O[C@]1(C(=O)CCl)[C@@H](C)C[C@H]2[C@@H]3CCC4=CC(=O)C=C[C@]4(C)[C@@]3(F)[C@@H](O)C[C@@]21C | -15.5% | 
7 | O=C(Cl)c1cc(C(=O)Cl)cc(C(=O)Cl)c1 | 15% | 
8 | CCCNCC(O)COc1ccccc1C(=O)CCc1ccccc1 (stereo not given) | 32.8% | 
9 | O=C1[C@H]2CCCC[C@H]2C(=O)N1CCCCN1CCN(c2nsc3ccccc23)CC1 | -19% | 
10 | COc1cc2nc(N(C)CCCNC(=O)C3CCCO3)nc(N)c2cc1OC (stereo not given) | 15% [at 39.1 µM] | 
11 | CCN(CC)c1ccc2c(-c3ccccc3C(=O)O)c3ccc(=[N+](CC)CC)cc-3oc2c1 |  | 21.7 µM (active)
12 | COc1cc2nc(N3CCN(C(=O)C4COc5ccccc5O4)CC3)nc(N)c2cc1OC (stereo not given) | 5.01% | 
13 | COc1ccc(C(=O)Nc2nc3ccccc3c(NCc3ccccc3)c2C#N)cc1 | -11.6% | 
14 | Cc1cccc(Nc2ccccc2)c1 | -28.6% | 
15 | CCOc1ccc(O)cc1 | -9.24% | 
16 | C[C@@H](c1ncncc1F)C(O)(Cn1cncn1)c1ccc(F)cc1F (stereo not given in full) | 7.25% | 
17 | CCCn1cnc2c1c(=O)n(CCCCC(C)=O)c(=O)n2C | 8.93% | 
18 | O=CC1CC=CCC1 (stereo not given) | 6.75% | 
19 | CCCCCCc1ccc(-c2ccc(C#N)cc2)cc1 | 21.5% | 
20 | Nc1cccc(S(=O)(=O)c2cccc(N)c2)c1 | -13.4% | 

Row | SMILES | activity, negative = cytotoxicity | Potency
21 | O=C(O)CNCC(=O)O | 24.8% [at 8.08 µM] | 
22 | O=[N+]([O-])c1cccc(S(=O)(=O)O)c1 | 18.4% [at 95.3 µM] | 
23 | CCN(CC)CCOC(=O)C(Cc1cccc2ccccc12)CC1CCCO1 (stereo not given) | 10.1% [at 39.1 µM] | 
24 | OC(CN1CCC(Cc2ccc(F)cc2)CC1)c1ccc(Cl)cc1 (stereo not given) | 12.8% | 
25 | O=C(Nc1ccccc1)c1ccccc1O | 8.05% | 
26 | OCCNCc1ccccc1 | -7.13% | 
27 | O=C(O)c1ccc(S(=O)(=O)O)cc1C(=O)O | 12.3% | 
28 | COc1cc(Cl)ccc1Oc1ccc(Cl)cc1Cl | 16% | 
29 | Cc1cc(N)c2cc(NC(=O)Nc3ccc4nc(C)cc(N)c4c3)ccc2n1 | 4.71% | 
30 | CNC(=O)CN(CCN(CCN(CC(=O)[O-])CC(=O)NC)CC(=O)[O-])CC(=O)[O-].O.[Gd+3] |  | inactive
31 | Cc1cccc(C)c1OCC(=O)N[C@@H](Cc1ccccc1)[C@@H](O)C[C@H](Cc1ccccc1)NC(=O)[C@H](C(C)C)N1CCCNC1=O |  | 26.6 µM (active)
32 | O=[N+]([O-])c1ccc2[nH]ncc2c1 | 11.5% | 
33 | C[C@H]1C[C@H]2[C@@H]3CCC4=CC(=O)C=C[C@]4(C)[C@@]3(Cl)[C@@H](O)C[C@]2(C)[C@@]1(O)C(=O)CO | 9.88% | 
34 | O=C1OC(CN2CCOCC2)CN1/N=C/c1ccc([N+](=O)[O-])o1 (stereo not given) | -8.08% [at 39.1 µM] | 
35 | O=C(O)C1(C(=O)Nc2ccc(Cl)cc2Cl)CC1 | -24.1% | 
36 | CN1C[C@H]2c3ccccc3Oc3ccc(Cl)cc3[C@@H]2C1 | 20.9% | 
37 | Cc1ccccc1S(=O)(=O)O | -6.68% [at 95.3 µM] | 
38 | Brc1c2ccccc2cc2ccccc12 | 28% [at 95.3 µM] | 
39 | C=CC(=O)OCCOCCOCCOCCOC(=O)C=C |  | 54.8 µM (active)
40 | CC(C)=CCC/C(C)=C/CC/C(C)=C/CO | 11.7% | 
